The values below come from PubChem BioAssay (NCI).

Each structure is given as a SMILES string. Compounds without any hit were thinned out: in the full panel of roughly 83,000, 20% have a hit.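 48-hour exposure, single concentration, 96-well plates; percent growth endpoint where 0 means no net growth. Active: below 10.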 Unmarked numbers belong to inactive results. Activity calls are given as the source filed them.

Holding throughout (experiment): NCI-60 one-dose screen, 48 h (100 = growth as untreated, 0 = no growth, -100 = all killed)
One experiment has as its system K-562 leukemia. Conditions: 10 µM unless noted.
In another experiment the test system is MALME-3M melanoma. Conditions: 10 µM unless noted.
For a further experiment, the system named is RXF 393 renal. As to conditions: 10 µM unless noted.
The next experiment has as its system SF-295 CNS. Conditions: 10 µM unless noted.
A further experiment deals with UACC-257 melanoma. Conditions: 10 µM unless noted.
The next experiment deals with HCT-15 colon. Conditions: 10 µM.
For another experiment, the system named is UACC-62 melanoma. As to conditions: 10 µM unless noted.
A further experiment concerns LOX IMVI melanoma. As to conditions: 10 µM unless noted.
The subject of the next experiment is SK-MEL-2 melanoma. As to conditions: 10 µM unless noted.
The subject of a further experiment is TK-10 renal. Conditions: 10 µM unless noted.
The subject of the next experiment is ACHN renal. As to conditions: 10 µM unless noted.
A further experiment has as its system A498 renal. Conditions: 10 µM unless noted.
The test system of the next experiment is HL-60(TB) leukemia. As to conditions: 10 µM unless noted.
Another experiment deals with MOLT-4 leukemia. As to conditions: 10 µM.
The next experiment concerns OVCAR-8 ovarian. Conditions: 10 µM unless noted.
Another experiment has as its system OVCAR-4 ovarian. Conditions: 10 µM unless noted.
In another experiment the test system is NCI/ADR-RES ovarian. Conditions: 10 µM unless noted.
For the next experiment, the system named is T-47D breast. As to conditions: 10 µM unless noted.
Another experiment has as its system BT-549 breast. As to conditions: 10 µM.
The next experiment relates to HCC-2998 colon. As to conditions: 10 µM unless noted.

Consider `COc1ccc(C(=O)c2ccc([As]=O)cc2)cc1` (stereo not drawn), for which the growth with K-562 leukemia was 0.914% (active); in the experiment with MALME-3M melanoma, -87% (active); in the experiment on RXF 393 renal, -99.6% (active); with SF-295 CNS it was -97.9% (active); in the experiment with UACC-257 melanoma, -95.7% (active); with HCT-15 colon, -73% (active). Besides, the growth with UACC-62 melanoma is -82.1% (active); in the experiment on LOX IMVI melanoma, -97.1% (active); with SK-MEL-2 melanoma, -94% (active); with TK-10 renal, -100% (active); in the experiment on ACHN renal, -91.8% (active); with A498 renal it was -100% (active). Also, the growth was -47.4% (active) in the experiment with HL-60(TB) leukemia; -24.5% (active) in the experiment with MOLT-4 leukemia; -84.2% (active) in the experiment on OVCAR-8 ovarian; -91.4% (active) with OVCAR-4 ovarian; -5.33% (active) in the experiment on NCI/ADR-RES ovarian; -77.6% (active) with T-47D breast. In addition, the growth with BT-549 breast was -99.6% (active); in the experiment on HCC-2998 colon, -88.5% (active).

As to `CC(C)C1c2ccc(O)cc2Oc2nc(N)c(C#N)c(N)c21` (stereo not drawn), the growth is 92.5% with K-562 leukemia; 107% in the experiment with SF-295 CNS; 105% with UACC-257 melanoma; 107% in the experiment with HCT-15 colon; 103% in the experiment on LOX IMVI melanoma; 109% with SK-MEL-2 melanoma. In addition, the growth was 92.5% with ACHN renal; 88.4% with A498 renal; 102% with HL-60(TB) leukemia; 98.1% in the experiment on MOLT-4 leukemia; 96.2% in the experiment with OVCAR-8 ovarian; 101% in the experiment with OVCAR-4 ovarian. The growth with NCI/ADR-RES ovarian is 102%; with T-47D breast, 87.5%; in the experiment with BT-549 breast, 84.2%.

Take `CN(C)P1(N(C)C)=NP(N(C)C)(N(C)C)=NP(N(C)C)(N(C)C)=N1`: the growth in the experiment on K-562 leukemia is 102%; in the experiment with MALME-3M melanoma it was 106%; in the experiment with RXF 393 renal it was 109%; in the experiment on SF-295 CNS, 101%; with UACC-257 melanoma it was 93.6%; with HCT-15 colon it was 101%. Besides, the growth in the experiment with UACC-62 melanoma is 103%; in the experiment with LOX IMVI melanoma it was 92.7%; with SK-MEL-2 melanoma, 98.2%; in the experiment on TK-10 renal, 95.3%; in the experiment on ACHN renal, 97.2%; in the experiment with A498 renal, 108%. Besides, the growth in the experiment on HL-60(TB) leukemia is 100%; in the experiment on MOLT-4 leukemia, 102%; in the experiment on OVCAR-8 ovarian it was 96.1%; in the experiment with OVCAR-4 ovarian it was 95%; in the experiment with NCI/ADR-RES ovarian, 107%; in the experiment with T-47D breast it was 103%. Further, the growth is 105% with BT-549 breast and 111% with HCC-2998 colon.

Consider `COc1cc(C2(C#N)CCN(C)CC2)cc(OC)c1OC`, for which the growth with K-562 leukemia was 97.5%; in the experiment on MALME-3M melanoma it was 113%; with RXF 393 renal, 114%; in the experiment with SF-295 CNS, 98.8%; in the experiment on UACC-257 melanoma, 108%; with HCT-15 colon, 97.2%. Moreover, the growth in the experiment on UACC-62 melanoma is 94.3%; with LOX IMVI melanoma it was 93.8%; in the experiment with SK-MEL-2 melanoma it was 109%; with TK-10 renal, 108%; in the experiment on ACHN renal, 98.5%; in the experiment on A498 renal, 88.4%. The growth in the experiment with HL-60(TB) leukemia is 95%; in the experiment on MOLT-4 leukemia, 83.3%; in the experiment on OVCAR-8 ovarian it was 101%; with OVCAR-4 ovarian, 104%; in the experiment with NCI/ADR-RES ovarian it was 104%; in the experiment with T-47D breast, 98.1%. Further, the growth with BT-549 breast was 101%.

Consider `Cc1ccc(C[As+](c2ccccc2)(c2ccccc2)c2ccccc2)cc1`, for which the growth with K-562 leukemia was 9.47% (active); in the experiment with MALME-3M melanoma it was 25%; with RXF 393 renal, 8.64% (active); in the experiment on SF-295 CNS it was -15.6% (active); in the experiment on UACC-257 melanoma, -17.5% (active); in the experiment on HCT-15 colon, 75.9%. Further, the growth with UACC-62 melanoma is 8.38% (active); with LOX IMVI melanoma, -26.6% (active); with SK-MEL-2 melanoma, -16.9% (active); in the experiment on TK-10 renal, 16.9%; in the experiment on ACHN renal it was 49%; in the experiment with A498 renal, -11% (active). The growth in the experiment on HL-60(TB) leukemia is -26.8% (active); in the experiment with MOLT-4 leukemia, 14%; in the experiment on OVCAR-8 ovarian it was 9.13% (active); in the experiment on OVCAR-4 ovarian it was 23.6%; in the experiment on NCI/ADR-RES ovarian it was 99.2%; with T-47D breast it was -3.86% (active). The growth is -4.76% (active) with BT-549 breast and 16.2% with HCC-2998 colon.

In the case of `O=C(NCc1ccc([N+](=O)[O-])cc1)Nc1ccc(S(=O)(=O)F)cc1`, the growth is 93% with K-562 leukemia; 78.7% in the experiment with MALME-3M melanoma; 59.9% in the experiment on RXF 393 renal; 83% with UACC-257 melanoma; 87.1% in the experiment with HCT-15 colon; 65.1% in the experiment with UACC-62 melanoma. For the same compound, the growth with LOX IMVI melanoma is 92.9%; in the experiment with SK-MEL-2 melanoma it was 105%; in the experiment with TK-10 renal, 78.1%; with ACHN renal, 90.1%; with A498 renal, 55.9%; in the experiment with HL-60(TB) leukemia it was 85.1%. The growth is 87.3% in the experiment on MOLT-4 leukemia; 80% with OVCAR-8 ovarian; 83.4% in the experiment on OVCAR-4 ovarian; 78.3% in the experiment with NCI/ADR-RES ovarian; 57% with T-47D breast; 94.9% with BT-549 breast. Also, the growth with HCC-2998 colon was 99.2%.
